JMJD2A Tudor: inhibitors of human JMJD2A Tudor domain | actives 4.4% (n = 390,000) | Potency, µM (highest dose often 114 µM), inactives show at the top dose activity change, negative = inhibition, usual class: inhibitors | O75164 | AlphaScreen JMJD2A-Tudor / H3K4me3 peptide binding | AID 504339; note: potency is the fitted concentration of half-maximal effect; % is set by controls: 0 for no effect and ±100 for the full control effect; nearly all actives have a fitted effect of over 50% in size
PI5P4Ka inh: inhibitors of human PI5P4K alpha; P48426; PI5P4Kalpha enzyme, ADP-Glo luminescence, 60 min; hits give low values; max response, %; actives 1.2% (n = 330,000); active = max response of -50% or lower; inconclusive = between -30% and -50%; inactive = -30% or higher; note: value at the top dose of about 77 µM; % is set by controls: 0 for no effect and ±100 for the full control effect
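Luminescence from ADP-Glo served as readout of PI5P4Kalpha activity in a qHTS format. Reaction: enzyme, substrate, compound, ATP at 5 microM final, 60 min at RT.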
G9a inh: blocks human histone lysine methyltransferase G9a; G9a H3K9 monomethylation, AlphaScreen, 2 h; Q96KQ7; Potency, µM (doses to about 102 µM), for inactives: at the top dose activity, negative = inhibition, usual class: inhibitors; actives 8.8% (n = 350,000); AID 504332; note: potency is the fitted concentration of half-maximal effect; % is set by controls: 0 for no effect and ±100 for the full control effect; nearly all actives have a fitted effect of over 75% in size
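Readings reflect AlphaScreen signal from monomethyl-H3K9 antibody detection. HMT at 20 nM; substrate b-H3K9 500 nM; cofactor SAM 20 uM; 2 h RT reaction; compounds tested as titrations in qHTS with 15 min preincubation.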
HP1b binding inh: blocks HP1-beta chromodomain binding to methylated histone tails; P83916; AlphaScreen HP1-beta / biotin-H3K9me3 peptide binding; Potency, µM (series often up to 114 µM), for the others: at the top dose activity change, negative = inhibition, hits mostly inhibitors; actives 0.56% (n = 390,000); AID 540317; note: potency is the fitted concentration of half-maximal effect; nearly all actives have a fitted effect of over 70% in size
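HP1-beta protein (50 nM final) preincubated 30 min at room temperature with biotinylated H3(1-18)K9me3 peptide (50 nM) in PBS pH 7.4, 0.01% Tween-20, then compound added for 30 min. AlphaScreen streptavidin donor/nickel chelate acceptor beads (10 ug/mL final), 30 min dark, luminescence read.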
PLK1 PBD inh: PLK1 (human) polo-box domain binding inhibition; Potency, µM, inactives show max response, negative = inhibition, actives largely listed as inhibitors; AID 720504; Plk1 PBD binding of FITC phosphopeptide, fluorescence polarization; P53350; actives 2.8% (n = 360,000); note: potency is the fitted concentration of half-maximal effect; series mostly up to about 57 µM; % is set by controls: 0 for no effect and ±100 for the full control effect; nearly all actives have a fitted effect of over 65% in size
Target sequence (P53350 whole entry, looked up, the tested form may be a part): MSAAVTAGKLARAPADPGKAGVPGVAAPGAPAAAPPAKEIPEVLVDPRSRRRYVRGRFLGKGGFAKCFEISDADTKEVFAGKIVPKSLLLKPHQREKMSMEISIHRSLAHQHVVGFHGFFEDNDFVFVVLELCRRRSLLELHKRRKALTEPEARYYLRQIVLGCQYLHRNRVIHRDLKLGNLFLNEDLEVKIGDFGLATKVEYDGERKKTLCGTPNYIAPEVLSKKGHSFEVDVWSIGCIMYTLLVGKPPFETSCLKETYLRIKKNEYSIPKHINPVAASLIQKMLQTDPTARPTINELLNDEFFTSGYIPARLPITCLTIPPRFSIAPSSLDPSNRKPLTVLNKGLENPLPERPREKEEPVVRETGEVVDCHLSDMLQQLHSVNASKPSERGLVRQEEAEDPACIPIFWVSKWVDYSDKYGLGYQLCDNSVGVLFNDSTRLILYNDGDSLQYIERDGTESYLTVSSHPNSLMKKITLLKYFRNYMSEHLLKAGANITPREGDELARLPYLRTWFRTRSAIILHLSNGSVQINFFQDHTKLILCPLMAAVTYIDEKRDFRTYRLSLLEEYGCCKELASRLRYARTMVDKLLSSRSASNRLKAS
BAZ2B block: blocks human BAZ2B. Potency, µM (doses to about 114 µM), inactives show at the top dose activity change, negative = inhibition, most hits filed as inhibitors. Q9UIF8. AID 504333. actives 4.4% (n = 360,000). AlphaScreen BAZ2B-H3K14Ac peptide displacement; note: potency is the fitted concentration of half-maximal effect; % is set by controls: 0 for no effect and ±100 for the full control effect; nearly all actives have a fitted effect of over 60% in size
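Protein-peptide AlphaScreen: BAZ2B 50 nM, b-H3K14Ac 50 nM, 1x PBS pH 7.4 + 0.01% Tween-20. Preincubation 30 min RT; cpd 30 min RT (top 110 uM); beads 20 min RT, light-protected.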
Numbers without * were called inactive; ? = inconclusive; . = no result shown; [ ] = dose if it differs, or a comment. Rows were chosen to be rich in hits. Some 12% of all compounds tested hit in one or more screens of this group. Unless noted, calls come from the whole dose curve; as a rule, active = well fitted curve in the direction sought with a large enough effect; inconclusive = small, poorly fitted or top-dose-only effect, or another doubt; inactive = no such curve, though single readings can be large; an effect the other way counts as inactive or inconclusive.

SMILES	JMJD2A Tudor	PI5P4Ka inh	G9a inh	HP1b binding inh	PLK1 PBD inh	BAZ2B block
N#Cc1ccc(-c2cccc3nccn23)cc1	.	-1	.	.	7%	.
Cc1ccccc1S(=O)(=O)NC(=O)C1(C)CCN1C(=O)C(C)(C)c1ccccc1 (stereo not drawn)	.	-5	.	.	1%	.
O=C(C1=C[C@@H]2[C@H]3C(=O)N(c4cccc(Cl)c4)C(=O)[C@H]3[C@@H](C(=O)c3ccc(Cl)cc3)N2C=C1)c1ccccc1	?	-28	3.2µM*	-21%	?	-9%
COc1cc(SC)ccc1C(=O)Nc1ccc2c(c1)OCCO2	-14%	.	50µM*	3%	3%	-22%
COCCCNC(=O)C(=O)C1C(=O)Nc2ccccc21 (stereo not drawn)	-29%	2	40µM*	3%	-6%	-35%
Cc1[nH][nH]c(=O)c1C(c1ccc(-c2ccccc2C(=O)O)o1)c1c(C)[nH][nH]c1=O	89µM*	-2	3.5µM*	-1%	?	35µM*
Cc1csc2nc(CSc3ccc(Cl)cc3)cn12	17%	-13	22%[12.7 µM]	65%	6.7µM*	7%
CCc1ccc(O)c(-c2cc(C(=O)Nc3cccnc3)[nH]n2)c1	-7%[11.4 µM]	-14	14%	-11%	27µM*	-12%
COc1ccc(-n2c(Cc3cccn3C)nnc2SCC(=O)Nc2ccccc2OC)cc1	-34%	4	45µM*	18%	-25%	?
ClCC1=Nc2cccc3cccc(c23)N1	.	.	?	.	.	79µM*
Cc1nc2nc(C)c(NS(=O)(=O)c3ccc(CC(C)C)cc3)c(=O)n2[nH]1	1%	2	40µM*	-4%	-13%	12%
O=C(N/N=C/c1ccc(O)c(O)c1O)/C(=C/c1ccc([N+](=O)[O-])cc1)NC(=O)c1ccccc1	32µM*	-86*	1.6µM*	25µM*	9.5µM*	?
Cc1noc(C)c1-c1cncnc1Nc1ccccc1	.	.	-1%[0.501 µM]	.	.	.
COc1ccccc1NC(=O)Cc1nc(=O)[nH]c(=O)[nH]1	.	4	.	.	3%	.
CN(C)c1ccc2c(c1)OC(N)=C(C#N)C2c1cccc(F)c1 (stereo not drawn)	50µM*	.	45µM*	?	14%	?
Cc1cc([N+](=O)[O-])nn1CCCC(=O)Nc1cc(Oc2ccccc2)cc([N+](=O)[O-])c1	?	5	40µM*	1%	-1%	?
CC1(NC(=O)CC[N+](C)(C)CCO)CS(=O)(=O)CC1S(=O)(=O)[O-] (stereo not drawn)	.	.	?	.	.	50µM*
O=c1nc(N/N=C/c2ccccn2)cn[nH]1	18µM*	2	3%	59%	5%	2.5µM*
CCOc1ccccc1NC(=O)C(NCCN(C)C)c1ccccc1 (stereo not drawn)	22µM*	-1	10µM*	-5%	0%	50µM*
Cc1ccc2oc(=O)c3cc(C(=O)NCCN4CCc5ccccc5C4)sc3c2c1	-24%	-19	50µM*	39%	3%	-28%
O=C(/C=C/c1ccccc1)c1ccccc1	143%	-3	-11%[59 µM]	126%	-11%	24%
C/C(=N\NC(=O)c1cc2ccccc2cc1O)c1cccs1	-16%	-15	3%	1%	-13%	-19%
c1cc2cc(CNc3nc(NCC4CC4)nc4ccsc34)ccc2o1	.	?	.	.	1%	.
COc1ccc(-c2sc3ccc(OC)cc3c2-c2ccc(OCCN3CCOCC3)cc2)cc1	?	52	.	-11%	-13%	.
CCOc1ccccc1CNC(=O)c1cn(-c2ccc(OC)cc2)c(=O)c2ccccc12	-16%	.	?	18%	.	?
SMILES	JMJD2A Tudor	PI5P4Ka inh	G9a inh	HP1b binding inh	PLK1 PBD inh	BAZ2B block
Oc1cccc(Nc2nc(O)c(/C=C3\C=Nc4ccccc43)s2)c1	-24%[11.4 µM]	-102*	50µM*	11%	29%	?
Cc1nnc(SCC(=O)N(C)C2CCS(=O)(=O)C2)n1Cc1ccccc1 (stereo not drawn)	-1%	-7	?	37%	4%	-16%
Cc1sc(NC(=O)/C=C/c2ccco2)c(C(=O)O)c1C	-6%	-3	45µM*	9%	-6%	?
O=C(Cn1cnc2ccccc2c1=O)Nc1ccc2c(c1)OCO2	2%	0	-5%[59 µM]	35%	-6%	-15%
CCOCCCNC(=O)c1ccc2c(=O)n(CCc3ccc(OC)c(OC)c3)c(=O)[nH]c2c1	-5%	.	23%[59 µM]	17%	.	1%
c1ccc(-n2cnc3cc(NCc4ccncc4)ccc32)cc1	56µM*	-21	?	11%	-3%	?
COc1ccccc1C(=O)N1CCN(Cc2nc3cc([N+](=O)[O-])ccc3n2C)CC1	-13%	-8	-1%[12.7 µM]	3%	-13%	-16%
N#Cc1c(-c2ccc(Cl)cc2)c(-c2ccc(Cl)cc2)nn(CCO)c1=O	?	-12	.	1%	-23%	.
COc1ccccc1CNC(=O)C12CC3CC(CC(C3)C1)C2	79µM*	-7	.	10%	27µM*	38%
CCOc1ccc(N2CC(NC(=O)/C=C\c3ccc4c(c3)OCO4)CC2=O)cc1 (stereo not drawn)	2%	.	4%[59 µM]	30%	.	6%
CC(=O)CCSc1ncnc2sc(-c3ccccc3)cc12	-22%	8	.	29%	-1%	-30%
CCC(C)NC(=O)C1c2ccccc2C(=O)N1Cc1cc(OC)ccc1OC (stereo not drawn)	-19%	.	9%[59 µM]	8%	3%	11%
CCn1cc(C(=O)NCC(C)C)c(=O)c2cc(F)c(N3CCN(C(=O)c4ccco4)CC3)cc21	-16%	-1	8%	-18%	-3%	-4%
CCOc1ccccc1NC(=O)C1CCCN(S(=O)(=O)c2cccs2)C1 (stereo not drawn)	-5%	.	-2%[59 µM]	30%	.	2%
Cc1ccc(S(=O)(=O)N2CCN(c3nc(-c4cncs4)nc4ccccc34)CC2)cc1	3%	.	.	40%	.	.
CCCCOc1ccc(NC(=O)CN2CCN(Cc3ccccc3)CC2)cc1	-16%	-9	18%	23%	-3%	-21%
Cc1ccc(C(=O)Nc2nnc(S(=O)(=O)N3CCN(c4ccc(F)cc4)CC3)s2)cc1	?	-5	18%	23%	-23%	?
COc1cccc(-c2sc3cc(OC)c(OC)cc3c2-c2ccc(OCCN3CCCCC3)cc2)c1	32µM*	11	.	?	-18%	.
